Source: PubChem BioAssay (Tox21)
Activity calls are given as the source filed them. The call rests on the fitted dose curve; in most records, active means well fitted curve in the direction sought with a large enough effect in the repeat runs; inconclusive means weak or mixed curves; inactive means flat fitted curve, though single readings scatter.

Experiment: qHTS assay to test for compound auto fluorescence at 535 nm (green) in HEK293 cell free culture (AID 720682)
Settings: cell-free medium, green autofluorescence 485/535 nm, hits give high values; series mostly up to 91.3 µM; activity change: at the top concentration
How it was run: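 Read-out: 485/535 nm fluorescence intensity, calibrated against fluorescein. Medium only (DMEM + 10% FBS, no cells); test compound or DMSO vehicle added by pintool before plate reading.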
On the % scale 0 is the no-effect control and ±100 the full control effect.

Structure (SMILES) | activity change | outcome
CCCCCCCCCCCCSC | 0.019% (inactive) | –
C=CCOCC(O)CO (configuration not stated) | -0.0288% (inactive) | –
CC(=O)Oc1cccc(C)c1 | 0.0261% [at 46 µM] (inactive) | –
CC1=CCC(O)(C(C)C)CC1 (configuration not stated) | 0.0558% (inactive) | –
COC(=O)Nc1ccc(Cl)c(Cl)c1 | 0.0303% (inactive) | –
CC[C@H]1OC(=O)[C@H](C)[C@@H](O[C@H]2C[C@@](C)(OC)[C@@H](O)[C@H](C)O2)[C@H](C)[C@@H](O[C@@H]2O[C@H](C)C[C@H](N(C)C)[C@H]2O)[C@](C)(OC)C[C@@H](C)C(=O)[C@H](C)[C@@H](O)[C@]1(C)O | – | inactive
C=CC(C)(CCC=C(C)C)OC(=O)CC (configuration not stated) | 0.0306% (inactive) | –
CC(=O)c1ccc2ccccc2c1 | 0.113% (inactive) | –
CC(C)(C)C(=O)Oc1ccc(S(=O)(=O)Nc2ccccc2C(=O)NCC(=O)O)cc1 | -0.0949% [at 46 µM] (inactive) | –
CC(N)C12CC3CC(CC(C3)C1)C2 (configuration not stated) | 0.0554% [at 46 µM] (inactive) | –
O=C(O)c1cc(C(=O)O)cc(C(=O)O)c1 | -0.138% [at 95.7 µM] (inactive) | –
CCC(=O)OCc1ccccc1 | -0.0324% (inactive) | –
CC(C)C1CCC(O)CC1 (configuration not stated) | 0.0141% (inactive) | –
COc1cc(C(=O)OC(COCCC(C)C)CN2CCOCC2)cc(OC)c1OC (configuration not stated) | -0.0018% [at 46 µM] (inactive) | –

Experiment: qHTS assay to test for compound auto fluorescence at 590 nm (red) in HEK293 cell free culture (AID 720683)
Settings: cell-free medium autofluorescence, Ex540/Em590 red; series mostly up to 91.3 µM; fluorescence, % of fluorescent control: at the top concentration
How it was run: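 Cell-free wells of DMEM with 10% FBS received compound, and intrinsic fluorescence was read at excitation/emission 540/590 nm. Values expressed as equivalence to Rose Bengal sodium.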

Structure (SMILES) | fluorescence, % of fluorescent control | outcome
CCCc1nn(C)c2c(=O)[nH]c(-c3cc(S(=O)(=O)N4CCN(C)CC4)ccc3OCC)nc12 | 0.2% [at 46 µM] (inactive) | –
CO[C@@]1(NC(=O)CSC[C@@H](N)C(=O)O)C(=O)N2C(C(=O)O)=C(CSc3nnnn3C)CS[C@@H]21 | 0.413% [at 46 µM] (inactive) | –
CN(C)CCN(C)CCN(C)C | 0.0851% (inactive) | –
Cc1ccc(C(=O)Nc2ccc(S(=O)(=O)O)c3cc(S(=O)(=O)O)cc(S(=O)(=O)O)c23)cc1NC(=O)c1cccc(NC(=O)Nc2cccc(C(=O)Nc3cc(C(=O)Nc4ccc(S(=O)(=O)O)c5cc(S(=O)(=O)O)cc(S(=O)(=O)O)c45)ccc3C)c2)c1 | -0.47% [at 46 µM] (inactive) | –
C=C(C)C(=O)OCCOCCOCCOCCOC(=O)C(=C)C | -0.353% (inactive) | –
OCCCCCO | -0.232% [at 95.7 µM] (inactive) | –
CO[Si](C)(OC)c1ccccc1 | -0.213% (inactive) | –
CC1=NS(=O)(=O)c2cc(Cl)ccc2N1 | 0.176% [at 46 µM] (inactive) | –
CCOC(=O)CCC(=O)OCC | -0.577% (inactive) | –
CC1(C)[C@@H]2CC[C@@]1(C)[C@H](O)C2 | 0.0278% (inactive) | –
CCCC(C)C(=O)OCC (configuration not stated) | 0.142% (inactive) | –
CCCCS(=O)(=O)N[C@@H](Cc1ccc(OCCCCC2CCNCC2)cc1)C(=O)O | -0.363% [at 46 µM] (inactive) | –
c1coc(CNc2ncnc3nc[nH]c23)c1 | -0.484% (inactive) | –
CCOC(=O)COc1cc(-n2ncc(C(F)(F)F)c(C)c2=O)c(F)cc1Cl | -0.35% (inactive) | –
CC(C)CCCO | 0.141% (inactive) | –
CC(=O)N1C[C@H](O)C[C@H]1C(=O)O | -0.145% [at 46 µM] (inactive) | –
O=S(=O)(O)c1cccc2c(S(=O)(=O)O)cccc12 | 0.117% (inactive) | –
C=CN1CCCCCC1=O | -0.0433% (inactive) | –

Structure (SMILES) | fluorescence, % of fluorescent control | outcome
C[N+]1(C)[C@@H]2CC(OC(=O)[C@H](CO)c3ccccc3)C[C@H]1[C@@H]1O[C@@H]12 (some centres not stated) | 0.0321% [at 46 µM] (inactive) | –
CC(C)C[C@@H](N)C(=O)O | 0.453% [at 46 µM] (inactive) | –
CCCCCCCCCCCCSC | 0.178% (inactive) | –
C=CCOCC(O)CO (configuration not stated) | 0.128% (inactive) | –
CC(=O)Oc1cccc(C)c1 | -0.0069% [at 46 µM] (inactive) | –
CC1=CCC(O)(C(C)C)CC1 (configuration not stated) | -0.142% (inactive) | –
CCOC(=O)COC(=O)c1ccccc1C(=O)OCC | 0.476% (inactive) | –
COC(=O)Nc1ccc(Cl)c(Cl)c1 | -0.0524% (inactive) | –
CCCCCCC1CCC(=O)O1 (configuration not stated) | -0.0648% [at 95.7 µM] (inactive) | –
CC[C@H]1OC(=O)[C@H](C)[C@@H](O[C@H]2C[C@@](C)(OC)[C@@H](O)[C@H](C)O2)[C@H](C)[C@@H](O[C@@H]2O[C@H](C)C[C@H](N(C)C)[C@H]2O)[C@](C)(OC)C[C@@H](C)C(=O)[C@H](C)[C@@H](O)[C@]1(C)O | – | inactive
C=CC(C)(CCC=C(C)C)OC(=O)CC (configuration not stated) | -0.077% (inactive) | –
CC(=O)c1ccc2ccccc2c1 | -0.0975% (inactive) | –
CC(C)(C)C(=O)Oc1ccc(S(=O)(=O)Nc2ccccc2C(=O)NCC(=O)O)cc1 | 0.286% [at 46 µM] (inactive) | –
CC(N)C12CC3CC(CC(C3)C1)C2 (configuration not stated) | -0.164% [at 46 µM] (inactive) | –
O=C(O)c1cc(C(=O)O)cc(C(=O)O)c1 | -0.239% [at 95.7 µM] (inactive) | –
CCC(=O)OCc1ccccc1 | -0.148% (inactive) | –
CC(C)C1CCC(O)CC1 (configuration not stated) | 0.0485% (inactive) | –
COc1cc(C(=O)OC(COCCC(C)C)CN2CCOCC2)cc(OC)c1OC (configuration not stated) | 0.287% [at 46 µM] (inactive) | –

Experiment: qHTS assay to test for compound auto fluorescence at 590 nm (red) in HepG2 cell free culture (AID 720684)
Settings: cell-free medium autofluorescence, red 540/590 nm; series mostly up to 91.3 µM; fluorescence, % of Rose Bengal: at the top concentration
How it was run: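 Auto fluorescence equivalency versus Rose Bengal sodium, red channel Ex/Em 540/590 nm; compounds in cell-free MEM/10% FBS; DMSO vehicle control.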

Structure (SMILES) | fluorescence, % of Rose Bengal | outcome
CCCc1nn(C)c2c(=O)[nH]c(-c3cc(S(=O)(=O)N4CCN(C)CC4)ccc3OCC)nc12 | -0.102% [at 46 µM] (inactive) | –
CO[C@@]1(NC(=O)CSC[C@@H](N)C(=O)O)C(=O)N2C(C(=O)O)=C(CSc3nnnn3C)CS[C@@H]21 | 0.0839% [at 46 µM] (inactive) | –
CN(C)CCN(C)CCN(C)C | -0.014% (inactive) | –
OCCCCCO | 0.0568% [at 95.7 µM] (inactive) | –
CC1=NS(=O)(=O)c2cc(Cl)ccc2N1 | -0.118% [at 46 µM] (inactive) | –
CCOC(=O)CCC(=O)OCC | 0.0649% (inactive) | –
CCCCS(=O)(=O)N[C@@H](Cc1ccc(OCCCCC2CCNCC2)cc1)C(=O)O | 0.0097% [at 46 µM] (inactive) | –
c1coc(CNc2ncnc3nc[nH]c23)c1 | 0.0908% (inactive) | –
CCOC(=O)COc1cc(-n2ncc(C(F)(F)F)c(C)c2=O)c(F)cc1Cl | -0.0558% (inactive) | –
CC(C)CCCO | 0.14% (inactive) | –
CC(=O)N1C[C@H](O)C[C@H]1C(=O)O | -0.137% [at 46 µM] (inactive) | –
O=S(=O)(O)c1cccc2c(S(=O)(=O)O)cccc12 | -0.0865% (inactive) | –
C=CN1CCCCCC1=O | -0.0217% (inactive) | –
C[N+]1(C)[C@@H]2CC(OC(=O)[C@H](CO)c3ccccc3)C[C@H]1[C@@H]1O[C@@H]12 (some centres not stated) | -0.604% [at 46 µM] (inactive) | –
CCCCCCCCCCCCSC | 0.112% (inactive) | –
C=CCOCC(O)CO (configuration not stated) | 0.079% (inactive) | –
CC(=O)Oc1cccc(C)c1 | -0.126% [at 46 µM] (inactive) | –
CC1=CCC(O)(C(C)C)CC1 (configuration not stated) | -0.0212% (inactive) | –
CCOC(=O)COC(=O)c1ccccc1C(=O)OCC | 0.0541% (inactive) | –
COC(=O)Nc1ccc(Cl)c(Cl)c1 | -0.0159% (inactive) | –
CCCCCCC1CCC(=O)O1 (configuration not stated) | 0.0176% [at 95.7 µM] (inactive) | –
CC[C@H]1OC(=O)[C@H](C)[C@@H](O[C@H]2C[C@@](C)(OC)[C@@H](O)[C@H](C)O2)[C@H](C)[C@@H](O[C@@H]2O[C@H](C)C[C@H](N(C)C)[C@H]2O)[C@](C)(OC)C[C@@H](C)C(=O)[C@H](C)[C@@H](O)[C@]1(C)O | – | inactive
C=CC(C)(CCC=C(C)C)OC(=O)CC (configuration not stated) | 0.0697% (inactive) | –
CC(C)(C)C(=O)Oc1ccc(S(=O)(=O)Nc2ccccc2C(=O)NCC(=O)O)cc1 | 0.0024% [at 46 µM] (inactive) | –
O=C(O)c1cc(C(=O)O)cc(C(=O)O)c1 | -0.23% [at 95.7 µM] (inactive) | –
CC(C)C1CCC(O)CC1 (configuration not stated) | 0.004% (inactive) | –
COc1cc(C(=O)OC(COCCC(C)C)CN2CCOCC2)cc(OC)c1OC (configuration not stated) | -0.0098% [at 46 µM] (inactive) | –
